Data published in PubChem BioAssay AID1508600 (Functional Genomics Laboratory (NCATS/FGL), 2020).
Screen size: about 53,000 sequences; about 3,700 (7%) were called active.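 The calls were made as follows: active = gene knockdowns whose robust z-score for IL-1 alpha signal is at least 2 or at most -2, so actives lie on both sides; inactive = the rest.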 This excerpt belongs to a sample that is enriched for actives.

Assay: Components of the Cytosolic LPS Sensing Pathway: Gene Identification via Genome-wide siRNA Screen;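 also: robust z of the log signal after scaling to non-targeting control siRNA wells of the plate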
Details: RAW264.7 macrophages, IL-1a HTRF, actives lie on both sides, screened at 100 nM (by protocol), cells primed 5 h with Pam3CSK4 first
Outline: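 Cells (RAW264.7, 1×10^4 per well) were transfected with siRNA at 100 nM and cultured 48h at 37 degrees C. Pam3CSK4 was added for 5 hours; LipidA transfection followed for 24 hour. IL-1a was then measured by HTRF.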

z-score, inactive:
GCAGCCAAGUGGGUAACUUTT against Nicn1 0.474
GCACUCACGAUCAUCUUUGTT against Has1 -0.513
CCUAGUGAUUAAAGGGAUGTT against Prss43 1.19
GGUAGAGCAUCAGUAUCUATT against Tex16 -0.47
GCCAAAGACUCUUAUAAGUTT against Bnc1 -0.455
GCUAGAGGUGACUGAUGUCTT against Tti1 -1.26
CCCACAUCCCUAAGUUGUGTT against Kash5 1.55
CCAAUUUGUCAAAACAAUCTT against Slit2 0.681
GGAGGUCCAUGUCCUGCUUTT against Mesp2 0.336
GGCAAUGAUGAGACCUAGUTT against Mybbp1a 0.0956
GUCCCACUCAGGAGAAUUUTT against Lrrc61 0.917
GGAAAGAAACAGAAGCACATT against Il21 -0.511
GGACACAUAAUGUCUACCUTT against Unc93a -0.629
CCUAAAAUACUUUACCGGGTT against Bckdhb -0.025
GCAGAUGCGCUUGGAACUUTT against Pde4b 0.0658
CCUAUCAUGUUAAAAACAGTT against Grem2 -1.13
CCUGCUAAACCUGGACCAUTT against Hic1 1.61
GGAGGAGAAGAAACACCUGTT against Klc1 -1.73
GGUACCUUCAUCUUGGUGGTT against Olfr699 -0.017
GCAUUCGUUCGGCACGUGUTT against Bcl2l14 -0.0672
GGCAUUGGUGUUUCAUUAATT against Gpm6a 1.2
GGUGAUAAAGCCAAGCAAATT against Vps4b -0.48
CGCCGCACAGUUAAUGCUUTT against Mettl17 0.973

z-score, active:
CCCUCUGUGGUUAAAGACUTT against Tctex1d2 -2.88
GGUAAAUGACAACUUUCUUTT against Slco6b1 2.92
GGUGUCAAGAAGAAUGUCCTT against Megf11 3.2
CCUUUGGACGCAACCAGUUTT against Ugt1a6b 2.04
GGUAUUUCGAAACCUCCGUTT against H2-Q10 2.01
GCCUCCUGAAUGACCACAUTT against Klk1b27 2.29
GGCUGGUAUCUUUCAGAGUTT against Cox6c 2.2
